Compound activity as filed in PubChem BioAssay.
Most compounds without a hit are left out; they make up all but 6.4% or so of the library.
Luc counter – Kinase-Glo luciferase inhibition (counter-screen) | Q27757 | Kinase-Glo luciferase, ATP luminescence, 8 min | Potency, µM (titrated, usually from 38.3 µM), without a hit: top-dose activity change, negative = inhibition, usual class: inhibitors | actives 0.28% (n = 200,000) | AID 1379; further: nearly all actives have a fitted effect of over 60% in size
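Kinase-Glo luciferase light output from ATP and luciferin was measured with 10 uM ATP, within the enzyme's linear range. Buffer: 50 mM imidazole pH 7.2, 50 mM KCl, 7 mM MgCl2, 0.01% Tween 20, 0.05% BSA; luminescence read after 8 min at ambient temperature.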
RORg inh – ROR gamma (mouse) transcription inhibition | P51450 | Drosophila S2 Gal4-RORgamma UAS-luciferase reporter, 20 h | Potency, µM (top dose mostly 53.6 µM), inactives show at the top dose activity change, negative = inhibition, hits mostly inhibitors | actives 5.4% (n = 310,000) | AID 2551; further: nearly all actives have a fitted effect of over 60% in size
Target sequence (P51450 whole entry, looked up, the tested form may be a part): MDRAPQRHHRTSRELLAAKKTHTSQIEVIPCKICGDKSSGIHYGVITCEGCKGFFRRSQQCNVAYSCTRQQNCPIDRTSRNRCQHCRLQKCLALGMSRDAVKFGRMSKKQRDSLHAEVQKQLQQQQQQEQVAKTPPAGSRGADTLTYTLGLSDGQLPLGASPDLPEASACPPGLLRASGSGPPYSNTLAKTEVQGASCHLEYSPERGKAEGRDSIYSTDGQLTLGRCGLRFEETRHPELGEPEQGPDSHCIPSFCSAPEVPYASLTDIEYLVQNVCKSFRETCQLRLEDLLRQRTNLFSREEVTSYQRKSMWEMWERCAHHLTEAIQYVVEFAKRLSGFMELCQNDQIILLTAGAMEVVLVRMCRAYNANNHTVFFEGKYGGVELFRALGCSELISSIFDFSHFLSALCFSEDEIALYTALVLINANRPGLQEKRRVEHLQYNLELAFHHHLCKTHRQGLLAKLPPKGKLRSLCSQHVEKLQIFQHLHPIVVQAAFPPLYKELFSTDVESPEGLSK
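Drosophila Schneider cells stably carrying a metallothionein-driven Gal4 DBD–ROR gamma fusion and a UAS-Photinus luciferase reporter were exposed to compound for 1 hr, then induced with copper sulfate (700 uM final) for 20 hr at ambient temperature before luminescence reading.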
Gal4-VP16 FLuc – Gal4-VP16 reporter inhibition counter-screen | Drosophila S2 Gal4-VP16 UAS-luciferase, luminescence, 20 h | Potency, µM (series often up to 53.6 µM), inactives show at the highest dose activity, negative = inhibition, most hits filed as inhibitors | actives 3.5% (n = 310,000) | AID 2546;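 further: Gal4-VP16 expression switched on by copper sulfate through the metallothionein promoter; nearly all actives have a fitted effect of over 50% in size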
Starred values were filed as active, the others as inactive; [ ] = remark or other dose. The call rests on the fitted dose curve; in most records, active means well fitted curve in the direction sought with a large enough effect; inconclusive means small, poorly fitted or top-dose-only effect, or another doubt; inactive means no such curve, though single readings can be large; an effect the other way counts as inactive or inconclusive. On the % scale 0 is the no-effect control and ±100 the full control effect; potency means the concentration at half of the fitted maximal effect.

For C/C(CCc1ccc2c(c1)OCO2)=N\NC(=O)c1ccccc1 the results were Luc counter -2%, RORg inh -16% and Gal4-VP16 FLuc 18%.
CC[N+]1(C)CC2CCC(C)(C1)C2(C)C (centres undefined) was read as Luc counter 0%, RORg inh 35% and Gal4-VP16 FLuc 1%.
Screening NS(=O)(=O)c1ccc(N=Nc2ccc(O)c3ncccc23)cc1 returned RORg inh -34% and Gal4-VP16 FLuc inconclusive.
CC(C)C1O[C@H](/C=C\c2ccccc2)OCC1(C)C (some centres undefined) was read as Luc counter -6%[7.66 µM].
For COc1ccc(C(=O)NCCCCNC(=O)c2ccc(OC)c(OC)c2)cc1OC the results were RORg inh -3% and Gal4-VP16 FLuc 0%.
For O=C(O)/C=C\C(=O)Nc1ccc2c(c1)-c1ccccc1C2 the results were Luc counter 0%[7.66 µM].
For CC(C)CN(CC(C)C)C(=S)Nc1ccc(Cl)cc1 the results were Luc counter 3%, RORg inh 4µM* and Gal4-VP16 FLuc 20µM*.
O=C1C=C(Nc2cccc3cccnc23)c2ccccc2C1=O was read as RORg inh 10µM* and Gal4-VP16 FLuc 10µM*.
COC(=O)c1c(NC(=O)/C=C/C(=O)O)sc(C)c1-c1ccc(C)cc1 was read as Luc counter 4%, RORg inh inconclusive and Gal4-VP16 FLuc -10%[10 µM].
Cc1ccc(-c2cc(C(=O)N/N=C/C=C/c3ccccc3)n[nH]2)s1 was read as Luc counter 0%, RORg inh 4µM* and Gal4-VP16 FLuc 7.1µM*.
For Cc1ccc(NC(=O)c2csc(-c3ccccc3)c2C)cc1 the results were Luc counter -25%, RORg inh 2µM* and Gal4-VP16 FLuc 2µM*.
CCN1C(=O)c2ccc(C(=O)Nc3cccc(C(=O)O)c3)cc2C1=O was read as RORg inh 10µM* and Gal4-VP16 FLuc inconclusive.
For O=C(/C=C/c1ccc(/C=C/C(=O)Nc2ccc(C3=NCCN3)cc2)cc1)Nc1ccc(C2=NCCN2)cc1 the results were RORg inh 15% and Gal4-VP16 FLuc -4%.
For O=C(NC1=NCCS1)c1sc2ccccc2c1Cl the results were Luc counter -3%, RORg inh inconclusive and Gal4-VP16 FLuc inconclusive.
O=C(Cc1ccc(Cl)cc1)NNC(=S)NC(=O)c1cccs1 was read as RORg inh -42% and Gal4-VP16 FLuc -8%.
For Cc1ccc(S(=O)(=O)Nc2cc3c(cc2C#N)OCO3)cc1C(N)=O the results were RORg inh -13% and Gal4-VP16 FLuc -6%.
Screening CC(C)c1ccc(/C=C/C(=O)NC(=S)NN2CCOCC2)cc1 returned RORg inh 4µM* and Gal4-VP16 FLuc 4.5µM*.
For CCc1nnc(NC(=O)CSc2nnc(-c3ccc(OC)cc3)n2C)s1 the results were Luc counter 2%, RORg inh inconclusive and Gal4-VP16 FLuc 14%.
For COc1ccc(-n2c(C)cc(C(=O)COC(=O)Cc3n[nH]c(=O)c4ccccc34)c2C)cc1 the results were Luc counter 0%, RORg inh -8% and Gal4-VP16 FLuc inconclusive.
Screening O=C(NC1CCSc2ccccc21)c1ccc(Cl)c(S(=O)(=O)N2CCOCC2)c1 (centres undefined) returned RORg inh 30% and Gal4-VP16 FLuc -9%.
`O=C(c1ccc(Cl)c(S(=O)(=O)N2CCOCC2)c1)N(c1ccccn1)C1CCCCC1` gave Luc counter 5%, RORg inh 5% and Gal4-VP16 FLuc 0%.
Screening CNC(=O)c1[nH]cnc1C(=O)N[C@@H](Cc1ccccc1)C(=O)OC(C)(C)C returned RORg inh 7.9µM* and Gal4-VP16 FLuc inconclusive.
`CCOC(=O)c1c(-c2ccc(C)o2)csc1NC(=O)CN1CCOCC1` gave Luc counter 6%, RORg inh 13% and Gal4-VP16 FLuc -1%.
CCCCCn1c(=O)c2ccccc2n2c(=S)[nH]nc12 was read as RORg inh 7.1µM* and Gal4-VP16 FLuc inconclusive.
COc1ccc(/C=N/NC(=O)c2ccccc2Cl)cc1CSc1nc2ccccc2s1 was read as Luc counter 1%, RORg inh -21% and Gal4-VP16 FLuc 12%.
Cc1ccc(C(=O)OC(C)CN2CCN(C)CC2)cc1 (centres undefined) was read as RORg inh -10% and Gal4-VP16 FLuc -16%.
Screening Cc1ccc(C(=O)N(Cc2nc3ccccc3c(=O)[nH]2)C2CCCC2)cc1 returned Luc counter 4%, RORg inh -25% and Gal4-VP16 FLuc 7.1µM*.
Screening COc1ccc(NC(=O)c2c(NC(=O)CNCc3ccco3)sc3c2CCC3)cc1 returned Luc counter 4%, RORg inh -73% and Gal4-VP16 FLuc inconclusive.
`CC1CN(S(=O)(=O)c2ccc(C(=O)Nc3nc(-c4cc5ccccc5o4)cs3)cc2)CC(C)O1` (centres undefined) gave Luc counter -1%, RORg inh inconclusive and Gal4-VP16 FLuc 2.8µM*.
Screening Cc1ccc(S[C@@H](CCN2CC[C@H](C)CCC2=O)c2ccccc2)cc1 returned RORg inh inconclusive and Gal4-VP16 FLuc -7%.
Screening COCCN(C(=O)CSc1nnc(-c2ccccc2C)n1C)c1c(N)n(Cc2ccccc2)c(=O)[nH]c1=O returned Luc counter -3%, RORg inh -3% and Gal4-VP16 FLuc -8%.
Screening COCCNC(=O)/C(C#N)=C/c1ccc(O)cc1 returned RORg inh 10% and Gal4-VP16 FLuc inconclusive.
For O=C(NCCc1ccccc1)C1CCCN1C(=O)Nc1ccc(Cl)cc1 (centres undefined) the results were RORg inh 16% and Gal4-VP16 FLuc -14%.
For CCc1ccc(NC(=S)N2CCN(c3cccc(OC)c3)CC2)cc1 the results were Luc counter -2%, RORg inh 13µM* and Gal4-VP16 FLuc inconclusive.
For COC(=O)c1sccc1NC(=O)c1cc(-c2cc(C)ccc2C)nc2ccccc12 the results were Luc counter -2%, RORg inh -6% and Gal4-VP16 FLuc -1%.
For COC(=O)c1ccc(N2CCN(C)CC2)c(NC(=O)COc2cccc(C)c2)c1 the results were RORg inh 11% and Gal4-VP16 FLuc 8%.
For CC(C)C[C@H](NC(=O)c1[nH]cnc1C(=O)Nc1ccccc1)C(=O)OC(C)(C)C the results were RORg inh 5µM* and Gal4-VP16 FLuc 8.9µM*.
CCC(=O)N1C2=C(c3ccccc3[C@@H]1CC(=O)Nc1ccc3ccccc3c1)[C@@H]1C(=O)N(c3ccccc3)C(=O)[C@@H]1[C@H](C)C2 was read as Luc counter -4%[7.66 µM].
Screening CC(=O)N/N=C(/c1ccccc1)C(O)c1ccccc1 (centres undefined) returned RORg inh 0% and Gal4-VP16 FLuc 9%.
`N#C/C(=C/c1ccc(Sc2nc3ccccc3[nH]2)o1)c1cccc(Br)c1` gave Luc counter 2%, RORg inh inconclusive and Gal4-VP16 FLuc inconclusive.
For Cc1ccc(/C=C/C(=O)c2c(C)nc3ccccn23)cc1 the results were Luc counter -1%, RORg inh 14µM* and Gal4-VP16 FLuc inconclusive.
Screening Cc1cc(C(=O)NC(=S)Nc2cccc(NC(=O)C(C)C)c2)ccc1[N+](=O)[O-] returned Luc counter -10%, RORg inh 10µM* and Gal4-VP16 FLuc inconclusive.
For O=C(NCCCCNC(=O)c1ccco1)c1ccco1 the results were Luc counter 9%, RORg inh 1% and Gal4-VP16 FLuc -6%.
Cc1ccc2nc(-c3ccncc3)c(NC3CCCCC3)n2c1 was read as Luc counter -1%, RORg inh 17% and Gal4-VP16 FLuc -16%.
